Measured values taken from ChEMBL document CHEMBL2218924, “A broad activity screen in support of a chemogenomic map for kinase signalling research and drug discovery” (Biochem J, 2013).

What follows are compounds tested against T1, Protein kinase C zeta type (Homo sapiens) (UniProt Q05513). Conditions: at 10 µM.
T1 sequence (whole entry): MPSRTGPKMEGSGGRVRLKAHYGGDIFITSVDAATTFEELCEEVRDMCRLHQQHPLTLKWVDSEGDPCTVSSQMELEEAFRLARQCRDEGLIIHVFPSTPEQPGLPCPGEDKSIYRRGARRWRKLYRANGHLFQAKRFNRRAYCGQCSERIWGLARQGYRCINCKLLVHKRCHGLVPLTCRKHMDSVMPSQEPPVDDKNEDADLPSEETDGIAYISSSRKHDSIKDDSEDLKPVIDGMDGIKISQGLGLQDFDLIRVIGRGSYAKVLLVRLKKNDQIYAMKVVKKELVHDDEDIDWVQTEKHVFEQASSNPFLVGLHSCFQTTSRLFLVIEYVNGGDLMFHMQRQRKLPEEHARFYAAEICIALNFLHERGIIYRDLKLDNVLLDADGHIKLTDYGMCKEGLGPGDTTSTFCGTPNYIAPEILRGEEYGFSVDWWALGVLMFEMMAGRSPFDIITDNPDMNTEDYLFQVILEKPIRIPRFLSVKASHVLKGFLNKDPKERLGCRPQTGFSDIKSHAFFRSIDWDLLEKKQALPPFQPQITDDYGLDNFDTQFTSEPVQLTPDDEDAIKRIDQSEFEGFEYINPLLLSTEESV
In the case of `O=C(Nc1cccc(Nc2cc(Nc3cccc(C(F)(F)F)c3)ncn2)c1)C1CC1`, the residual activity is reported as 87%. With `COc1ccc(CNc2nc(N(CCO)CCO)nc3c2ncn3C(C)C)cc1` the residual activity was 95%. `O=c1cc(-c2cccc3c2Sc2ccccc2S3)oc(N2CCOCC2)c1` showed a residual activity of 100%. With `Cn1cnc2cc3c(Nc4cccc(Br)c4)ncnc3cc21` the residual activity was 101%. In the case of `NC(=O)c1ccc2[nH]c(-c3ccc(Oc4ccc(Cl)cc4)cc3)nc2c1`, the residual activity is reported as 100%. `CCC(=O)Nc1ccc2ncnc(Nc3cccc(Br)c3)c2c1` was tested, and the residual activity was 119%. For `CN(C)c1ccc(/C=C2\C(=O)Nc3ccccc32)cc1`, the residual activity was 101%. With `Nc1ccc2ncnc(NCCc3ccc(Oc4ccccc4)cc3)c2c1` the residual activity was 96%. With `O=Nc1c(-c2c(O)[nH]c3ccccc23)[nH]c2ccccc12` the residual activity was 98%. `CO[C@H]1C[C@@H]2CC[C@@H](C)[C@@](O)(O2)C(=O)C(=O)N2CCCC[C@H]2C(=O)O[C@H]([C@H](C)C[C@@H]2CC[C@@H](O)[C@H](OC)C2)CC(=O)[C@H](C)/C=C(\C)[C@@H](O)[C@@H](OC)C(=O)[C@H](C)C[C@H](C)/C=C/C=C/C=C/1C` was tested, and the residual activity was 112%. For `Cc1nc2cc3nc(-c4cccs4)cnc3cc2n1C`, the residual activity was 109%. `COc1ccc(C(=O)Nc2sc3c(c2C(N)=O)CCCC3)cc1OC` showed a residual activity of 109%. `O=C1Nc2ccccc2/C1=C1/Nc2ccccc2/C1=N\OCCC(O)CO` (centres undefined) was tested, and the residual activity was 104%. `c1ccc(-c2n[nH]cc2-c2ccnc3ccccc23)nc1` was tested, and the residual activity was 123%. `COc1cccc(-c2cc(=O)c3ccccc3o2)c1N` gave a residual activity of 105%. Compound `O=C1NC(=O)/C(=C/c2ccc3c(c2)OC(F)(F)O3)S1` has a residual activity of 111%. `Oc1ccc(Nc2nc(-c3ccc(Cl)cc3)cs2)cc1` showed a residual activity of 87%. `Oc1ccc(-c2nc(-c3ccc(F)cc3)c(-c3ccncc3)[nH]2)cc1` gave a residual activity of 92%. Work on `Cn1nc2c3c(cccc31)C(=O)c1ccccc1-2` yielded a residual activity of 106%. `O=C1NC(=O)c2c1c1c3ccccc3[nH]c1c1[nH]c3cc(Br)ccc3c21` was tested, and the residual activity was 88%. `COc1cc2ncnc(Nc3ccc(O)c(Br)c3)c2cc1OC` gave a residual activity of 95%. For `N#C/C(=C(\N)Sc1ccc(N)cc1)c1ccccc1C(F)(F)F`, the residual activity was 105%. Work on `O=C1Nc2cc(Br)ccc2/C1=C1/Nc2ccccc2/C1=N\O` yielded a residual activity of 99%. For `O=C(O)c1ccc2c3c1cccc3c(=O)n1c3ccccc3nc21`, the residual activity was 95%. `Cc1ccc(S(=O)(=O)/C=C/C#N)cc1` gave a residual activity of 96%. `CNc1cc2c(Nc3cccc(Br)c3)ncnc2cn1` gave a residual activity of 118%. Work on `O=c1c2ccccc2[nH]c(=S)n1CCN1CCC(=C(c2ccc(F)cc2)c2ccc(F)cc2)CC1` yielded a residual activity of 94%. For `Oc1c2ccccc2c2c3c(cccc13)N=N2`, the residual activity was 106%. `Cc1cc2ncc(-c3ccccc3)nc2cc1C` was tested, and the residual activity was 104%. For `O=C1c2ccccc2-[n+]2ccc3c([nH]c4ccccc43)c21`, the residual activity was 102%. Compound `CC(C)n1cnc2/c(=N/c3cccc(Cl)c3)nc(NCCO)[nH]c21` has a residual activity of 102%. Work on `O=C1NC(=O)/C(=C\c2ccc3nccnc3c2)S1` yielded a residual activity of 108%. For `Nc1n[nH]c2nnc(-c3c(-c4ccccc4)nn4ccccc34)cc12`, the residual activity was 93%. Compound `Cn1cc(/C=C2\C(=O)Nc3ccc(S(N)(=O)=O)cc32)c2ccccc21` has a residual activity of 109%.
